Screens from PubChem.
Sampled rows, rich in hits. Any-hit rate of the full collection: about 7.4%.
FLuc counter: inhibits or activates purified firefly luciferase, miR-21 counter-screen; purified FLuc, Km substrates, luminescence inhibition; Potency, µM (doses to about 57.5 µM), for inactives: top-dose activity change, negative = inhibition, most hits filed as inhibitors; hit rate 6.9% among 360,000; AID 588342;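 further: plate controls were vehicle for no effect and reference inhibitor for full effect; nearly all actives have a fitted effect of over 55% in size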
Target sequence (P08659 whole entry, looked up): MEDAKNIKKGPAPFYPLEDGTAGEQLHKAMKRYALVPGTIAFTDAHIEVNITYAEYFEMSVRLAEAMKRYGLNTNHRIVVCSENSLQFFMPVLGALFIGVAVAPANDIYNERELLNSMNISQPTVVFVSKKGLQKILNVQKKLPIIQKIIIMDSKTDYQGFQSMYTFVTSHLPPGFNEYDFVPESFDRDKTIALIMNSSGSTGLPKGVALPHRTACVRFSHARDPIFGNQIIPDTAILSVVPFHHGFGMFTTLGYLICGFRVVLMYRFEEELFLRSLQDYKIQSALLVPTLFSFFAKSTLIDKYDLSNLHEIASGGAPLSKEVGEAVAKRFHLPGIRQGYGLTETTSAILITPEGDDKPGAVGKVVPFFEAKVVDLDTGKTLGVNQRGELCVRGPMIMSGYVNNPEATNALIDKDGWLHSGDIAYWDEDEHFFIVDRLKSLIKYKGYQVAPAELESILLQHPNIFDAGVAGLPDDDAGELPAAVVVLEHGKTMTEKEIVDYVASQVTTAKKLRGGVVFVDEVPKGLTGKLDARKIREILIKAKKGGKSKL
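Purified P. pyralis luciferase (10nM final) with 10uM D-luciferin and 10uM ATP (Km levels) in 50mM Tris acetate pH 7.5, 10mM Mg acetate, 0.01% Tween-20, 0.05% BSA; qHTS 6-point titration, ~60 µM downward; luminescence read.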
Rab9 prom act: activates the Rab9 promoter; hit rate 2.8% among 320,000; Potency, µM (highest dose often 9.22 µM), for the others: top-dose activation, negative = inhibition, most hits filed as activators; Huh7 Rab9 promoter-luciferase reporter, luminescence, 24 h; further: % of control where 0% means no effect; nearly all actives have a fitted effect of over 60% in size
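Luminescence from Amplite-detected luciferase (10 minutes, ambient) reports Rab9 promoter activation. Before that, stable Rab9-luciferase Huh7 cells (1500/well, reduced-serum OP-MEM I plus 10% FBS) were exposed to compound for 24 hours at 37C.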
ELG1 genotox: inducers of genotoxicity in HEK293T ELG1-luciferase cells; HEK293T ELG1-luciferase reporter, luminescence, 16 h; Potency, µM (series often up to 46 µM), inactives show at the highest dose activity change, positive = activation, usual class: activators; hit rate 1.3% among 330,000; AID 504466; further: % of control where 0% means no effect; nearly all actives have a fitted effect of over 60% in size
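Step 1: seed 2,000 HEK293T ELG1-luciferase cells per well. Step 2: add compound or DMSO, incubate 16 hr at 37 °C. Step 3: ONE-Glo, 30 min at room temperature, read luminescence.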
NPC1 prom act: activators of NPC1 promoter. hit rate 2.4% among 320,000. Potency, µM (titrated, usually from 9.22 µM), without a hit: at the top dose activation, hits mostly activators. AID 485313. Huh7 NPC1 promoter luciferase reporter, 24 h; further: % of control where 0% means no effect; nearly all actives have a fitted effect of over 60% in size
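Stable NPC1-promoter luciferase Huh7 line; cpd (DMSO) 24 h, 37 °C, 5% CO2; Amplite luciferase reagent 10 min RT; luminescence readout. qHTS format.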
SMN2 splice up: increases expression of the SMN2 splice variant; HEK293 SMN2-luciferase splicing reporter, luminescence, 30-36 h; Potency, µM (highest dose often 46.1 µM), for the others: top-dose activity change, positive = activation, hits mostly activators; hit rate 2.8% among 210,000; further: % of control where 0% means no effect; nearly all actives have a fitted effect of over 55% in size
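HEK293 cells carry an SMN2 minigene-luciferase reporter in which exon 7 inclusion puts luciferase in frame. Cells were seeded at 2000 cells/well, attached for 10-12 hours, then exposed to compounds for 30-36 hours at 37C before ONE-Glo luminescence.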
The depositor's hits bear a star; [ ] = remark or other dose. The call rests on the fitted dose curve; in most records, active means well fitted curve in the direction sought with a large enough effect; inconclusive means small, poorly fitted or top-dose-only effect, or another doubt; inactive means no such curve, though single readings can be large; an effect the other way counts as inactive or inconclusive. Potency means the concentration at half of the fitted maximal effect.

C=CCn1c(SCC(N)=O)nc2scc(-c3ccc(C)o3)c2c1=O was read as FLuc counter 4.78µM*, Rab9 prom act 2.51µM*, ELG1 genotox inconclusive and NPC1 prom act inconclusive.
CCCCn1c(=O)[nH]c(=O)c2c1nc(-c1ccccn1)n2CC was read as FLuc counter -0.4%, Rab9 prom act 1.2%, ELG1 genotox 1.4% and NPC1 prom act 0.9%.
Cc1ccccc1-c1n[nH]c(=S)n1/N=C/c1c(C)nn(-c2ccccc2)c1C was read as FLuc counter 0.9%, Rab9 prom act 0.0%, ELG1 genotox -8.6%, NPC1 prom act -1.9% and SMN2 splice up 14.1µM*.
`Cc1cc(OCC(=O)N(C)C2CCCCC2)ccc1Cl` gave FLuc counter 2.69µM*, Rab9 prom act 0.631µM*, ELG1 genotox 26.3%, NPC1 prom act 0.355µM* and SMN2 splice up inconclusive.
`O=C(OCC(=O)N1CCc2ccccc21)c1cccnc1` gave FLuc counter inconclusive, Rab9 prom act -6.8%, ELG1 genotox 4.0% and NPC1 prom act 0.4%.
Cc1oc(C(C)(C)C)cc1C(=O)Nc1ccc(C(=O)O)cc1 was read as FLuc counter 16.9µM*, Rab9 prom act inconclusive, ELG1 genotox 17.3%, NPC1 prom act inconclusive and SMN2 splice up inconclusive.
`COc1ccccc1NC(=O)Cn1c(=O)n(CCC(=O)NCC2CCCO2)c(=O)c2cc(OC)c(OC)cc21` (stereo not given) gave FLuc counter -4.9% and SMN2 splice up 9.2%.
COc1ccc(C(=O)NCCS(=O)(=O)N2CCOCC2)cc1 was read as FLuc counter -3.1%, Rab9 prom act 2.7%, ELG1 genotox 3.2% and NPC1 prom act -5.2%.
Screening CCOC(=O)C(N)CSC1CC(=O)N(CCc2ccccc2)C1=O (stereo not given) returned FLuc counter -4.3%, Rab9 prom act 3.3%, ELG1 genotox -1.9% and NPC1 prom act -6.1%.
For COc1cc(C(=O)Nc2cc(C)ccn2)cc(OC)c1OC the results were FLuc counter -7.8%, Rab9 prom act -1.8%, ELG1 genotox 0.4%, NPC1 prom act -2.2% and SMN2 splice up 23.1%.
Screening Cc1ccc(C(=O)NCc2nnc(SCC(=O)Nc3ccccc3)n2C)cc1 returned FLuc counter 21.3µM*, Rab9 prom act -2.3%, ELG1 genotox -1.9%, NPC1 prom act 0.0% and SMN2 splice up -1.7%.
Screening Cc1cc(SCC(=O)c2ccccc2)nc(C)n1 returned FLuc counter 12µM*, Rab9 prom act 2.51µM*, ELG1 genotox inconclusive, NPC1 prom act 3.55µM* and SMN2 splice up 29.0%.
O=C(c1ccccc1)c1c[nH]c2cc3c(cc2c1=O)OCCO3 was read as FLuc counter inconclusive, Rab9 prom act inconclusive, ELG1 genotox 15.5%, NPC1 prom act 22.2% and SMN2 splice up 22.4µM*.
For Cc1cccc2sc(NC(=O)c3ccc(NS(=O)(=O)c4cccs4)cc3)nc12 the results were FLuc counter -14.3%, Rab9 prom act -12.5%, ELG1 genotox 0.3%, NPC1 prom act -1.3% and SMN2 splice up 1.5%.
`Nc1ncnc2c1ncn2[C@@H]1O[C@H](CNS(=O)(=O)c2cc(S(=O)(=O)c3ccccc3)cs2)[C@@H](O)[C@H]1O` gave ELG1 genotox 7.1%.
Screening Clc1ccc(/C=N/Nc2ncnc3nc[nH]c23)cc1 returned FLuc counter 16.9µM*, Rab9 prom act inconclusive, ELG1 genotox 16.4µM* and NPC1 prom act inconclusive.
`COc1cc(C)ccc1OCC(=O)NC1CCCCCC1` gave FLuc counter 16.9µM*, Rab9 prom act inconclusive, ELG1 genotox inconclusive and NPC1 prom act inconclusive.
For CCc1ccc(N2CCn3c2nc2c3c(=O)n(Cc3cccc(C)c3)c(=O)n2C)cc1 the results were FLuc counter 1.2%.
`O=C(c1cc(-c2ccc(O)cc2)on1)N1CCN(c2ccccc2)CC1` gave FLuc counter inconclusive, Rab9 prom act 6.7%, ELG1 genotox -14.2%, NPC1 prom act -1.0% and SMN2 splice up -17.7%.
Screening COc1ccc(Nc2ncc(C(=O)N3CCN(Cc4ccccc4)CC3)c3ccccc23)cc1 returned FLuc counter 19µM*, Rab9 prom act -7.9%, ELG1 genotox -9.3%, NPC1 prom act 0.6% and SMN2 splice up -40.9%.
Screening Cc1cc(C)c2c(N)c(C(=O)Nc3ncc(C)s3)sc2n1 returned FLuc counter 0.0953µM*, Rab9 prom act inconclusive, ELG1 genotox inconclusive, NPC1 prom act -10.3% and SMN2 splice up -55.5%.
`CCn1nc(C(=O)OCC(=O)Nc2nc(-c3ccc(OC)cc3)cs2)c2ccccc2c1=O` gave FLuc counter inconclusive, Rab9 prom act inconclusive, ELG1 genotox inconclusive, NPC1 prom act inconclusive and SMN2 splice up 10µM*.
Screening COc1ccc(-c2cc(C(=O)OCC(=O)NC(C)(C)C)c3ccccc3n2)cc1 returned FLuc counter 12µM*, Rab9 prom act 15.4%, ELG1 genotox -4.0%, NPC1 prom act 10.1% and SMN2 splice up 5.8%.
O=C(OCC(=O)N1CCN(c2ccccc2)CC1)c1ccc[n+]([O-])c1 was read as FLuc counter -0.7%, Rab9 prom act 2.3%, ELG1 genotox -2.8%, NPC1 prom act 11.9% and SMN2 splice up -1.0%.
`Cc1cccc(CNc2nc(-c3ccccc3CN(C)C)nc3ccccc23)c1` gave SMN2 splice up -27.4%.
Screening O=c1cc(-c2ccccc2)oc2c(O)c(O)ccc12 returned SMN2 splice up -70.6%.
CC(NC(=O)CSc1nnc(-c2cccnc2)n1N)c1ccccc1 (stereo not given) was read as FLuc counter -3.0%, Rab9 prom act 1.7%, ELG1 genotox 0.0%, NPC1 prom act 1.6% and SMN2 splice up 10.3%.
Screening COc1ccc(-c2cc(C)nc3c(-c4ccccc4)cnn23)cc1 returned FLuc counter 0.675µM*, Rab9 prom act 0.562µM*, ELG1 genotox 0.651µM*, NPC1 prom act 0.501µM* and SMN2 splice up inconclusive.
For COc1cc(NC(=O)C2CC2)c(OC)cc1NC(=O)c1ccco1 the results were FLuc counter 1.1%, Rab9 prom act -0.9%, ELG1 genotox -0.7% and NPC1 prom act -3.7%.
Screening Cc1nnc(NC(=O)C2=COCCO2)s1 returned FLuc counter -2.2%, Rab9 prom act 17.2%, ELG1 genotox inconclusive and NPC1 prom act 10.9%.
`COc1ccc(Cl)cc1Nc1nc(-c2sc(NC(=O)c3ccco3)nc2C)cs1` gave FLuc counter inconclusive, Rab9 prom act -3.6%, ELG1 genotox -8.2%, NPC1 prom act -8.7% and SMN2 splice up -4.1%.
Screening O=C(N/N=C/c1cccc(OC(=O)c2ccc3c(c2)OCO3)c1)c1cncc(Br)c1 returned FLuc counter -5.4%, Rab9 prom act inconclusive, ELG1 genotox 12.7%, NPC1 prom act 18.7% and SMN2 splice up 15.8µM*.
`CCCCNc1c(-c2cccc(-c3cc(C(C)=O)cs3)c2)nc2ccc(C)cn12` gave FLuc counter 10.7µM*, Rab9 prom act 2.0%, ELG1 genotox -16.1% and NPC1 prom act 12.2%.
`COc1ccc(OC)c(C(=O)COC(=O)COc2ccccc2F)c1` gave FLuc counter -0.4%, Rab9 prom act -1.6%, ELG1 genotox 0.3% and NPC1 prom act -4.2%.
